This is an account of results in PubChem BioAssay AID2241 (Broad Institute, 2010).

Molecules are shown by their SMILES. About 110 (0.52%) of roughly 21,000 compounds were called active.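 How the source made its calls: active means most replicate scores above 10, or exactly half above 10 with mean activity above 10; inconclusive means mean activity below 10 while half the replicates exceed 10; inactive means most replicate scores below 10.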 Many of the other results were omitted from the sample, so actives are more common in it than they were.

The test can be described thus: caspase activation in A1-primed MEFs – cell-based, CaspaseGlo luminescence, A1 inhibitor project, primary screen (AID 2241).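 Further: effector caspase 3 and 7 activity cleaving a DEVD luciferin substrate.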 The conditions noted are these: MEF A1-2A-BIM cells, caspase-Glo luminescence, 3 h; active compounds read high; percent of clofoctol signal, DMSO as zero; concentration not given here.
Regarding `Cc1noc(C)c1S(=O)(=O)Nc1ccc2c(c1)C(=O)N([C@@H](C)CO)C[C@H](C)[C@H](CN(C)C(=O)Nc1ccc(C(F)(F)F)cc1)O2`, the caspase activation was -0.257% (inactive).
Under `C[C@@H]1CN([C@H](C)CO)C(=O)c2cc(NC(=O)Cc3ccccc3)ccc2O[C@H]1CN(C)S(=O)(=O)c1cn(C)cn1` stands 0.269% (inactive); under `C[C@H]1CN([C@@H](C)CO)C(=O)c2cc(NS(C)(=O)=O)ccc2O[C@@H]1CN(C)S(=O)(=O)c1ccc(Cl)cc1`, -0.347% (inactive).
Under `O=c1c2c3c(sc2[nH]c(=S)n1Cc1ccccc1)CCCCC3` stands -0.256% (inactive).
`O=C1CC(c2ccccc2)C(=O)N1c1ccc(F)cc1` (stereo not drawn): the caspase activation is 0.129% (inactive).
For `COc1ccc(CCn2c(C)nc(=O)c(-c3ccccc3)c2C)cc1OC` the value was 0.553% (inactive); for `O=C(O)CCCC=C(c1ccccc1)c1ccccc1`, -0.527% (inactive); for `CCSC1=C(C#N)C(=O)NCS1`, 0.116% (inactive).
Consider `Cc1ccccc1N(C)S(=O)(=O)c1ccc2[nH]cc(C(=O)NCCC(C)C)c(=O)c2c1`, for which the caspase activation is 0.114% (inactive).
Consider `O=C(Cc1ccccc1)N1CCCc2ccccc21`, for which the caspase activation was 1.12% (inactive).
For the compound `Cc1ccc(S(=O)(=O)Nc2ccc3c(c2)C(=O)N([C@@H](C)CO)C[C@@H](C)[C@@H](CN(C)Cc2ccncc2)O3)cc1`, the caspase activation is 0.309% (inactive).
`Cc1ccc(SCC(=O)Nc2nncs2)cc1`: the caspase activation is -1.27% (inactive).
As to `CCN(CCCn1c(=S)[nH]c2cc3c(cc2c1=O)OCO3)c1cccc(C)c1`, the caspase activation was 0.124% (inactive).
Under `NC(=O)c1nnc2cc(-c3ccccc3)nn2c1N` stands -5.53% (inactive).
With `Cc1ccc(S(=O)(=O)Nc2ccc3oc(C)c(C(=O)NN)c3c2)cc1`, the caspase activation was 0.426% (inactive).
`Cc1nn(C(C)C(=O)NC2CCCCCC2)c(=O)c2cc3occc3n12` (stereo not drawn): the caspase activation was 0.379% (inactive).
Under `COc1cc(C=Nc2ccc(Cl)cc2)ccc1OC(=O)/C=C/c1cccs1` stands -0.187% (inactive).
For `C/C=C1\CC(C)(CC)C(C#N)(C#N)C(N)=C1C#N` (stereo not drawn) the value was -1.08% (inactive); for `COc1ccc(OC(=O)c2csc(Cc3c(Cl)cccc3Cl)n2)cc1`, 1.94% (inactive).
On to `COc1ccc(S(=O)(=O)Nc2ccc3c(c2)C(=O)N([C@H](C)CO)C[C@H](C)[C@H](CN(C)S(=O)(=O)c2ccc(Cl)cc2)O3)cc1`, for which the caspase activation was 0.103% (inactive).
For `CC1(C)Cc2c(sc3ncn4nc(COc5ccc(Cl)cc5)nc4c23)C(C)(C)N1`, the caspase activation is 0.338% (inactive).
Consider `CCC(CC)NC(=O)C1c2ccccc2Oc2ccccc21`, for which the caspase activation is 0.418% (inactive).
Under `O=C(CC1N=C2c3ccccc3N=C(SCc3ccccc3F)N2C1=O)NC1CCCCC1` (stereo not drawn) stands -0.498% (inactive); under `C=CCn1cc(C=C2C(=O)N(C)C(=S)N(C)C2=O)c2ccccc21`, 1.19% (inactive).
In the case of `COc1ccc(NC(=O)N(C)C[C@H]2Oc3ccc(NS(=O)(=O)c4ccc(F)cc4)cc3C(=O)N([C@@H](C)CO)C[C@@H]2C)cc1`, the caspase activation is -0.29% (inactive).
As for `CC(=O)Oc1ccc(C2OCC3C(C)C=C(C)C2C3C)cc1` (stereo not drawn), the caspase activation was 0.946% (inactive).
For `COc1cc(SC)ccc1C(=O)N(C)c1ccccc1` the value was -0.443% (inactive); for `O=C(Nc1ccc(S(=O)(=O)Nc2nccs2)cc1)N1c2ccccc2Sc2ccccc21`, 0.0197% (inactive); for `Cc1ccc(C23CC4CC(CC(CN)(C4)C2)C3)cc1C`, 4.34% (inactive).
For `COc1ccc(S(=O)(=O)Nc2ccc3c(c2)C(=O)N([C@H](C)CO)C[C@@H](C)[C@H](CN(C)C(=O)Nc2ccc4c(c2)OCO4)O3)cc1` the value was 0.103% (inactive); for `O=C(/C=C/c1ccccc1)c1ccc(O[C@@H]2O[C@H](CO)[C@@H](O)[C@H](O)[C@H]2O)cc1O`, -0.127% (inactive); for `CCC(C)NC(=O)Nc1ccc(C)c(Cl)c1` (stereo not drawn), -1.99% (inactive).
With `CCOc1ccc2c(c1)sc(=NC(=O)c1cc3ccccc3cc1OC)n2C`, the caspase activation is 1.85% (inactive).
For `CC(C)[C@H](CO)Nc1nc(Nc2cc(N)cc(Cl)c2)c2ncn(C(C)C)c2n1`, the caspase activation is 13.9% (active).
For `CC(=O)N1N=C(c2ccccc2)OC1c1cccnc1` (stereo not drawn) the value was -0.213% (inactive); for `CC(C)(C)c1ccc(Cn2c(=N)n(CC(=O)O)c3ccccc32)cc1`, -0.508% (inactive); for `NC(=S)c1nc(-c2ccccc2)oc1N`, -1.84% (inactive).
As to `CC(=C\c1ccccc1)/C(C)=N/O`, the caspase activation is 0.142% (inactive).
Under `CCC(=O)c1ccc(OC(=O)C2c3ccccc3Oc3ccccc32)cc1` stands -0.0959% (inactive).
Under `Cc1ccc2c(c1)N(CCCC(=O)N1CCCCC1)C(=O)CO2` stands -0.335% (inactive).
In the case of `CCCCn1c2nc3ccccc3nc2c2c(N)ncnc21`, the caspase activation is -0.174% (inactive).
For the compound `CN1C(=O)C(Cc2ccccc2)(Cc2ccccc2)c2ccccc21`, the caspase activation was -0.527% (inactive).
For `COC(=O)C1=C(C)Nc2c(c(=O)n(C)c(=O)n2C)C1c1cccc(OCc2ccccc2)c1` (stereo not drawn) the value was 0.0517% (inactive).
In the case of `O=C(CSc1nc2ccccc2o1)Nc1ccccn1`, the caspase activation is -3.01% (inactive).
For `O=C(CCn1c(=S)[nH]c2cc3c(cc2c1=O)OCO3)NC1CCCC1` the value was -1.11% (inactive); for `O=C(Nc1nccs1)C1CCCN(C(=O)c2cnn(-c3ccccc3)c2-n2cccc2)C1` (stereo not drawn), 0.381% (inactive).
For `Cc1cccc(NC(=O)c2ccc(C)c(S(=O)(=O)N3CCCC3)c2)c1` the value was -5.91% (inactive); for `C[C@@H]1CN([C@@H](C)CO)C(=O)c2cc(NC(=O)Cc3ccccc3)ccc2O[C@@H]1CN(C)S(=O)(=O)c1ccccc1`, 0.193% (inactive); for `Clc1ccc(N2CCCCCCC2)nn1`, 0.981% (inactive).
`CC1CCN(C(=O)Cn2cnc3c(cnn3-c3ccccc3)c2=O)CC1`: the caspase activation is -0.191% (inactive).
Under `CC1=C(Cc2ccc(OC(=O)c3ccccc3)cc2)C(=O)C(C(C)C)CC1` (stereo not drawn) stands 0.579% (inactive); under `C[C@H](CO)N1C[C@H](C)[C@H](CN(C)S(=O)(=O)c2cn(C)cn2)Oc2ccc(NS(=O)(=O)c3ccccc3)cc2C1=O`, 0.0901% (inactive); under `C[C@H]1O[C@@H](O[C@H]2[C@@H](O)C[C@H](O[C@H]3[C@@H](O)C[C@H](O[C@H]4CC[C@]5(C)C6C[C@@H](O)[C@]7(C)[C@@H](C8=CC(=O)OC8)CC[C@]7(O)C6CC[C@@H]5C4)O[C@@H]3C)O[C@@H]2C)C[C@H](O)[C@@H]1O` (stereo partly drawn), 0.786% (inactive).
